Screening results (PubChem BioAssay)
Rows were chosen to be rich in hits. Some 0.51% of all compounds tested hit in one or more screens of this group.
AddAB inh: growth inhibition of E. coli expressing H. pylori AddAB, primary screen, AddAB inhibitor project, absorbance. inhibition, % at 11.9 µM. hit rate 0.29% among 330,000; in the data active = inhibition above about 12%
E coli growth-1: E. coli V3065 growth inhibition, primary screen, counter-screen for AddAB inhibitor project, absorbance, OD600; 18 h; inhibition, % at 11.9 µM; hit rate 0.27% among 330,000; AID 449728, 2010;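 active = inhibition above the campaign's mean inhibition across all tested compounds plus 3 SD, cut at about 9.9% in these data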;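 note: uninfected addAB+ strain grown without phage in ampicillin broth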
Tat export inh: E. coli Tat export inhibitors, primary screen, MC4100, TorA-mCherry reporter, fluorescence, single point | AID 488895, 2010 | hit rate 0.036% among 340,000 | inhibition, % at 10 µM;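 active = mean replicate inhibition at least 50% and at least half of replicates individually reaching 50%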;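 note: exported cargo escapes ClpAP degradation while cytoplasmic cargo is degraded and loses fluorescence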
E coli growth-2: E. coli growth inhibition, primary screen, OD600 | Escherichia coli growth, 23 h; stronger effect = lower value | hit rate 0.21% among 330,000 | OD600 absorbance (no concentration beside the values);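 active = OD600 absorbance below the run mean of sample wells minus 3.6 SD, in any replicate, cut at about 0.56 in these data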
phage Ecoli inh: growth loss of phage-infected E. coli, primary screen, RecBCD inhibitor project, absorbance, with phage, HTS. inhibition, % at 11.9 µM. hit rate 0.26% among 360,000; in the data active = inhibition above about 11%
Hits are given with their value; - = inactive; . = no result shown.

SMILES	AddAB inh	E coli growth-1	Tat export inh	E coli growth-2	phage Ecoli inh
CCOC1OC(C(=O)O)=CC(c2ccc3c(c2)OCO3)C1CCCO (stereo not given)	.	.	.	-	.
S=c1[nH]ncn1N=Cc1ccccn1	.	.	.	-	.
Cc1cc(-c2ccccc2)n(-c2cc(NN=Cc3ccccc3O)ncn2)n1	.	.	.	-	.
CC[n+]1c(C)sc2c3ccsc3ccc21	-	-	-	-	-
CCN(CC)C(=O)C1CCCN(c2ccc([N+](=O)[O-])cc2C=NNC(=O)c2cccc(Br)c2)C1 (stereo not given)	.	.	.	-	.
COc1ccc(C(C)=NNC(=O)c2ccc(CSc3cccc4cccnc34)cc2)cc1OC	.	.	.	-	.
Cc1c(NC(=O)COc2ccc3ccccc3c2)c(=O)n(-c2ccccc2)n1C	-	-	.	0.52	-
CCCOc1ccc(C(=O)NNC(=S)NC(=O)CC)cc1	-	-	-	0.404	-
CCOc1ccc(Nc2c3ccccc3nc3ccccc23)cc1	-	-	-	0.52	-
Cc1nc(N)nc(N)c1Oc1ccc(Cl)cc1	.	.	-	0.52	-
Cc1ccc(NS(=O)(=O)c2ccc(OCC(=O)NCc3ccco3)cc2)cc1	-	13.4	-	-	-
CCn1cc(C(=O)Nc2ccccc2)c(=O)c2ccc(C)nc21	-	-	.	-	.
COc1ccc(NC(=O)Nc2cccc([N+](=O)[O-])c2)cc1Cl	-	-	-	0.52	-
Cc1ccsc1C(=O)Nc1nnc(-c2ccco2)o1	-	-	-	0.41	-
Cc1noc(C)c1NC(=O)Nc1cccc2c1OC(CN(C)C(=O)NC1CCCCC1)C(C)CN(C(C)CO)C2=O (stereo not given)	.	.	.	-	.
CCn1cc(C(=O)OCC(=O)NCc2ccccc2Cl)c(=O)c2ccc(C)nc21	-	-	-	0.512	-
Cc1ccc(Cn2c(N)nc3ccccc32)cc1	-	-	-	.	-
Clc1ccc2c(c1)C(N1CCNCC1)Cc1ccccc1S2 (stereo not given)	-	-	-	0.546	.
Cc1ccccc1Nc1nc(NCc2ccco2)c2ccccc2n1	-	-	-	0.49	-
COC1C=CO[C@@]2(C)Oc3c(C)c(O)c4c(O)c(c5c(nc6cc(C)ccn65)c4c3C2=O)NC(=O)C(C)=CC=CC(C)C(O)C(C)C(O)C(C)C(OC(C)=O)C1C (stereo not given in full)	.	.	.	0.062	.
CCOC(=O)c1nc(NN=Cc2ccccc2)sc1Br	.	.	.	-	.
O=C(NCc1ccccc1Cl)C1CCN(S(=O)(=O)N2CCCCCC2)CC1	-	-	-	-	-
COc1ccc(Nc2cc(C)c3c(O)cccc3n2)cc1	-	-	-	-	-
OC(c1ccc(F)cc1)c1ncc(-c2ccc(Oc3ccccc3)cc2)[nH]1 (stereo not given)	.	.	.	.	-
O=C1C(=O)c2cccnc2-c2ncccc21	.	.	.	.	101
SMILES	AddAB inh	E coli growth-1	Tat export inh	E coli growth-2	phage Ecoli inh
Cc1ccc(N(C)C)cc1	.	.	.	.	-
Cc1ccc(Nc2cc(C)nn2-c2nc(C)cc(=O)[nH]2)cc1	-	-	-	0.49	.
CCCCCCCC[n+]1cccc2c3ccccc3ccc21	-	-	-	0.476	-
CCc1cccc2c1Sc1ccccc1CC2N1CCNCC1 (stereo not given)	-	-	-	-	-
COc1ccc(OCc2cc(C(=O)N(C)C3CCOC3)no2)c(Cl)c1 (stereo not given)	-	-	-	-	-
CCn1cc(C(=O)NCc2ccccc2OC)c(=O)c2ccc(C)nc21	-	-	.	-	.
CO[C@H]1C=CO[C@@]2(C)Oc3c(C)c(O)c4c(O)c(c5c(c4c3C2=O)NC2(CCN(CC(C)C)CC2)N=5)=NC(=O)C(C)=CC=C[C@H](C)[C@H](O)[C@@H](C)[C@@H](O)[C@@H](C)[C@H](OC(C)=O)[C@@H]1C	100.5	101.7	.	.	.
Nc1nc(SCC(=O)Nc2ncc(C(F)(F)F)cc2Cl)n[nH]1	-	12	-	-	-
N=C(N)SCc1cn(-c2ccccc2)nc1-c1ccc(Br)cc1	.	.	-	0.069	-
CC(=NNC(=S)Nc1ccc(C)cc1)c1ccccn1	.	.	-	.	12.7
NC(=S)n1[nH]c(-c2ccc([N+](=O)[O-])cc2)c(N=Nc2ccc(O)cc2)c1=O	-	17	-	-	-
C/C(C=NNc1nc2ccccc2[nH]1)=C\c1ccccc1	.	.	.	0.51	.
COc1cc2c(cc1OC)CN(C(=S)Nc1ccccc1)CC2	-	-	-	-	-
CCCCCCCC(=O)NN=Cc1ccc(Br)cc1	.	.	.	-	.
c1ccc(Nc2nc(NCC3CCCO3)c3ccccc3n2)cc1 (stereo not given)	-	-	-	0.47	-
O=C(NNc1ccc(O)cc1)c1ccc(Br)cc1	-	-	-	0.44	-
Cc1cc(/C=C2\Sc3ccccc3N2C)cc(C)[n+]1CC1CCCO1 (stereo not given)	.	.	-	0.46	-
CCn1cc(C(=O)O)c(=O)c2cc3c(cc21)OCO3	97	97	.	.	.
